Some test systems named below: DU-145 prostate; K-562 leukemia; MALME-3M melanoma; MDA-MB-231 breast; RXF 393 renal; SF-268 CNS; SF-295 CNS; SF-539 CNS; UACC-257 melanoma; M14 melanoma; HCT-15 colon; HT29 colon; SNB-75 CNS; SNB-19 CNS; U251 CNS; PC-3 prostate; SK-MEL-5 melanoma; UACC-62 melanoma; LOX IMVI melanoma; SK-MEL-28 melanoma.
What all share (test): NCI-60 one-dose screen, 48 h (100 = growth as untreated, 0 = no growth, -100 = all killed)
Holding throughout (conditions): 10 µM unless noted

Structures are written as SMILES. The panel holds about 83,000 compounds, 20% with a hit somewhere; the sample as a whole holds those more often.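 Interpretation: 100, growth as untreated; towards 0, rising growth inhibition; 0, no net growth; 0 to -100, cell death. Compounds scoring below 10 were considered active.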 Unmarked numbers belong to inactive results. Calls of active or inactive are those of the source.

Take `COc1ccc(C(=O)C[C@]2(O)C(=O)Nc3c(Cl)ccc(Cl)c32)cc1`: the growth in the test with DU-145 prostate is 21.7%; in the test on K-562 leukemia, 13.6%; in the test on MALME-3M melanoma, 51.1%; in the test on MDA-MB-231 breast, 49%; with RXF 393 renal, -3.05% (active); with SF-268 CNS, 61.9%. The growth is 4.67% (active) with SF-295 CNS; -11.6% (active) with SF-539 CNS; 63.9% in the test on UACC-257 melanoma; 5.9% (active) in the test on M14 melanoma; 22.6% with HCT-15 colon; 15.9% in the test on HT29 colon. Besides, the growth in the test with SNB-75 CNS was -39.5% (active); with SNB-19 CNS, 38.9%; in the test on U251 CNS, 33.9%; in the test with PC-3 prostate, 34.3%; in the test with SK-MEL-5 melanoma, 34.6%; in the test with UACC-62 melanoma, 46.4%. The growth in the test on LOX IMVI melanoma is 45.9%.
For `CCOC(=O)c1c(C)oc2ncnc(N3CCN(C(=O)COc4ccc(C(C)(C)C)cc4)CC3)c12`, the growth in the test on DU-145 prostate is 87.5%; with K-562 leukemia it was 53.5%; with MALME-3M melanoma, 70.2%; in the test with MDA-MB-231 breast, 80.5%; with RXF 393 renal, 92.1%; in the test on SF-268 CNS, 91%. In addition, the growth in the test with SF-295 CNS is 79.9%; in the test with SF-539 CNS, 96.1%; in the test with UACC-257 melanoma it was 78.4%; with M14 melanoma, 74.5%; in the test with HCT-15 colon, 79.8%; in the test with HT29 colon, 90.2%. Also, the growth with SNB-75 CNS is 93.5%; in the test with SNB-19 CNS, 85.4%; in the test with U251 CNS it was 89.5%; with PC-3 prostate, 59.3%; in the test on SK-MEL-5 melanoma, 34.8%; with UACC-62 melanoma, 42.9%. For the same compound, the figures for the growth with LOX IMVI melanoma and in the test on SK-MEL-28 melanoma were 75.5% and 85.4%, respectively.
As to `COC(=O)/C=C1\S/C(=N\Nc2ccc([N+](=O)[O-])cc2[N+](=O)[O-])N(C2CCCCC2)C1=O`, the growth in the test on DU-145 prostate was 44.2%; in the test on K-562 leukemia, 17.8%; in the test with MALME-3M melanoma, 87.5%; in the test with MDA-MB-231 breast, 59.8%; with RXF 393 renal, 62%; in the test with SF-268 CNS, 71%. Also, the growth is 77.1% in the test on SF-295 CNS; 69.2% with SF-539 CNS; 80.1% with UACC-257 melanoma; 78.1% in the test on M14 melanoma; 11% in the test on HCT-15 colon; 26.7% with HT29 colon. In addition, the growth was 51.4% with SNB-75 CNS; 51.3% in the test on SNB-19 CNS; 25.8% in the test on U251 CNS; 18.4% with PC-3 prostate; 82.4% in the test with SK-MEL-5 melanoma; 38.7% in the test on UACC-62 melanoma. Besides, in the test on LOX IMVI melanoma, the growth was 72.4%.
For the compound `Cc1ccc(S(=O)(=O)N/N=C/C2(c3ccccc3)CC2)cc1`, the growth in the test on DU-145 prostate was 114%; in the test with K-562 leukemia, 97.8%; in the test with MALME-3M melanoma it was 110%; in the test on MDA-MB-231 breast, 102%; in the test on RXF 393 renal, 94.4%; in the test with SF-268 CNS, 111%. The growth is 94.7% with SF-295 CNS; 114% with SF-539 CNS; 99.7% in the test with UACC-257 melanoma; 115% with M14 melanoma; 115% in the test on HCT-15 colon; 109% in the test with HT29 colon. Moreover, the growth in the test on SNB-75 CNS was 88.2%; in the test on SNB-19 CNS, 99.3%; in the test on U251 CNS, 103%; in the test on PC-3 prostate, 93.7%; in the test with SK-MEL-5 melanoma it was 105%; with UACC-62 melanoma, 102%. The growth is 96.9% with LOX IMVI melanoma and 106% in the test with SK-MEL-28 melanoma.
Consider `Cc1ccc(/C=C2\Oc3ccc(O)c(O)c3C2=O)cc1`, for which the growth in the test with DU-145 prostate is 46.1%; with K-562 leukemia, 19.2%; with MALME-3M melanoma, 66.1%; in the test on MDA-MB-231 breast, 56.1%; with RXF 393 renal, 27.4%; in the test on SF-268 CNS, 37.5%. Moreover, the growth was 54% in the test on SF-295 CNS; 32.7% in the test with SF-539 CNS; 96.6% in the test on UACC-257 melanoma; 56.1% in the test on M14 melanoma; 9.23% (active) with HCT-15 colon; 87.8% with HT29 colon. Moreover, the growth is 32.5% in the test on SNB-75 CNS; 37.9% with SNB-19 CNS; 20.2% in the test on U251 CNS; 43.3% in the test on PC-3 prostate; 47.3% in the test on SK-MEL-5 melanoma; 45.3% with UACC-62 melanoma. In addition, the growth in the test on LOX IMVI melanoma was 16.9%.
For the compound `CCCC1CCC(O)(C(C)(O)C(=O)NC2C(=O)N3NCCCC3C(=O)N(O)C(C)C(=O)N3NCCCC3C(=O)N3NCC(O)CC3C(=O)NC(C)C(=O)OC2C(C)C)OC1CC` (configuration not stated), the growth is -99% (active) with DU-145 prostate; -61.6% (active) with K-562 leukemia; -71.7% (active) with MALME-3M melanoma; -66.3% (active) in the test with MDA-MB-231 breast; -54.3% (active) with RXF 393 renal; -82.1% (active) in the test with SF-268 CNS. Besides, the growth in the test on SF-295 CNS was -85.3% (active); in the test with SF-539 CNS it was -95.1% (active); with UACC-257 melanoma it was -83.3% (active); in the test with M14 melanoma, -60.9% (active); with HCT-15 colon, -64.1% (active); in the test on HT29 colon, -55.6% (active). For the same compound, the growth with SNB-75 CNS is -83% (active); with SNB-19 CNS it was -81.5% (active); in the test on U251 CNS it was -74.2% (active); in the test with PC-3 prostate, -86% (active); in the test with SK-MEL-5 melanoma, -97.3% (active); with UACC-62 melanoma it was -71.8% (active). Besides, the growth is -72.9% (active) in the test with LOX IMVI melanoma and -99.3% (active) in the test with SK-MEL-28 melanoma.
On to `CCOC(=O)CCN(C(=O)Nc1ccccc1)C1CCCCC1`, for which the growth was 100% with DU-145 prostate; 132% in the test on K-562 leukemia; 113% in the test on MALME-3M melanoma; 110% with MDA-MB-231 breast; 177% in the test with RXF 393 renal; 104% with SF-268 CNS. The growth in the test with SF-295 CNS was 108%; in the test on SF-539 CNS, 98.9%; with UACC-257 melanoma it was 119%; in the test on M14 melanoma it was 108%; in the test on HCT-15 colon, 119%; in the test with HT29 colon it was 114%. The growth in the test on SNB-75 CNS was 83.5%; with SNB-19 CNS it was 110%; in the test on U251 CNS it was 118%; with PC-3 prostate it was 119%; in the test with SK-MEL-5 melanoma, 99.2%; in the test on UACC-62 melanoma it was 106%. Further, the results for the growth with LOX IMVI melanoma and with SK-MEL-28 melanoma were 118% and 131%, respectively.
For the compound `Cc1nc2ccccc2c(/C=C/c2ccc(Cl)cc2)c1C(=O)/C=C/c1cccs1`, the growth was 79% in the test on DU-145 prostate; 44.7% in the test on K-562 leukemia; 107% with MALME-3M melanoma; 75.8% in the test with MDA-MB-231 breast; 83.7% with RXF 393 renal; 78.8% in the test with SF-268 CNS. Besides, the growth with SF-295 CNS was 82%; with SF-539 CNS it was 99.5%; in the test on UACC-257 melanoma, 79.9%; in the test on M14 melanoma, 82%; in the test on HCT-15 colon it was 52.1%; with HT29 colon it was 52.8%. Besides, the growth in the test with SNB-75 CNS is 56.7%; with SNB-19 CNS, 86.7%; with U251 CNS it was 77.5%; in the test with PC-3 prostate it was 54%; in the test on SK-MEL-5 melanoma, 76.6%; in the test on UACC-62 melanoma it was 68.4%. Also, the growth with LOX IMVI melanoma is 79.6%; with SK-MEL-28 melanoma, 95.7%.

Source of the values: PubChem BioAssay (NCI).
